Experimental data: paper PMC5540273 (PLoS ONE, 2017)

Tests used:
Conditions in all cases: concentration: 1 μM, replicates: in singlicate; n = 1
SNARK = system: T1, SNARK
T1 construct: gene NUAK2

SNRK = system: SNRK
SRC = system: SRC
SRMS = system: SRMS
SRPK1 = system: SRPK1
SRPK2 = system: SRPK2
SRPK3 = system: SRPK3
STK16 = system: STK16
STK33 = system: STK33
STK35 = system: STK35
STK36 = system: STK36
STK39 = system: STK39
SYK = system: SYK
SgK110 = system: SgK110
TAK1 = system: T2, TAK1
T2 construct: gene MAP3K7

TAOK1 = system: TAOK1
TAOK2 = system: TAOK2
TAOK3 = system: TAOK3
TBK1 = system: TBK1
TEC = system: TEC
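Note: KINOMEscan kinase panel screen.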

Structure (SMILES)	%Inh (SNARK) [%]	%Inh (SNRK) [%]	%Inh (SRC) [%]	%Inh (SRMS) [%]	%Inh (SRPK1) [%]	%Inh (SRPK2) [%]	%Inh (SRPK3) [%]	%Inh (STK16) [%]	%Inh (STK33) [%]	%Inh (STK35) [%]	%Inh (STK36) [%]	%Inh (STK39) [%]	%Inh (SYK) [%]	%Inh (SgK110) [%]	%Inh (TAK1) [%]	%Inh (TAOK1) [%]	%Inh (TAOK2) [%]	%Inh (TAOK3) [%]	%Inh (TBK1) [%]	%Inh (TEC) [%]
CCOc1nccc(-c2c(-c3ccc(F)cc3)ncn2C2CCNCC2)n1 [SB-249175]	82	21	0	34	8	19	1	0	4	0	24	74	32	0	34	100	0	73	23	10
O=C(Nc1n[nH]c2nc(-c3ccccc3O)ccc12)C1CC1 [SB-711880]	0	0	0	0	0	0	23	15	0	57	0	0	0	0	9	9	0	0	27	63
CN1CCN(Cc2ccc(NC(=O)Nc3ccc(N(C)c4ccnc(Nc5ccc(CS(C)(=O)=O)cc5)n4)cc3)cc2)CC1.Cl [GW827654]	59	10	3	0	92.3	31	82	80	0	18	49	36	84	0	89	13	0	0	30	9
c1ccc(Oc2ccc(Nc3ccnc4cc(-c5ccc(CN6CCCCC6)o5)ccc34)cc2)nc1 [GW567143]	9	0	37	94.2	0	0	20	0	99.9	59	0	0	0	0	0	0	0	0	0	41
Cl.Cl.NC(CNC(=O)c1cc(Br)c(-c2ccnc3[nH]ccc23)s1)c1ccccc1 (stereo not shown) [GSK1322949]	74	0	0	0	80	80	83	61	53	20	0	5	27	0	36	66	3	44	20	1
COc1cccc2c(-c3ccncc3)c(-c3ccc(F)cc3)nn12 [GW468513]	9	0	1	0	0	0	2	5	1	0	54	14	0	0	0	0	0	0	2	4
O=C(Nc1n[nH]c2nc(-c3ccccc3)ccc12)C1CC1 [SB-708999]	56	0	0	0	22	23	7	16	0	1	8	0	0	0	0	40	0	7	8	0
COc1cccc(NC(=O)NCCNc2ccnc(Nc3ccc(F)cc3)n2)c1 [GSK1379879]	0	0	0	0	0	0	3	0	0	1	0	1	20	0	0	0	0	0	13	0
Cc1ccc(-c2ccc3occ(-c4ccc(S(C)=O)cc4)c3c2)nn1 (stereo not shown)	0	0	6	0	0	6	0	12	0	0	0	0	5	0	0	0	0	0	47	0
Cc1ccc(NC(=O)c2cccc(N3CCCCC3)c2)cc1-c1ccc(C(=O)NCC2CC2)cc1 [GSK1917008]	0	0	0	0	32	0	23	7	0	89	0	0	20	0	0	8	0	12	0	0
Cc1ccc(C)c(NC(=O)Nc2ccc(C)c(-c3ccc(C(=O)Nc4ccncc4)cc3)c2)c1 [GSK1398473]	0	5	8	0	26	0	0	8	3	6	2	5	17	20	0	0	0	0	2	5
Cc1cc(-c2c(-c3ccc(F)cc3)ncn2CCCN2CCOCC2)nc(N)n1 [SB-222517]	0	0	22	26	0	0	19	0	0	0	18	7	26	40	3	0	38	0	42	0
CC(C)(C)c1ccc(C(=O)Nc2cn3cc(-n4ccnc4)ccc3n2)cc1	79	16	0	0	0	0	0	19	0	0	10	0	0	15	9	0	0	0	24	0
Cl.Cl.NCC(NC(=O)c1cc(-c2cccnc2)c(-c2ccnc3[nH]ccc23)s1)c1ccccc1 (stereo not shown) [GSK1323434]	65	0	33	0	44	14	0	26	18	0	0	64	18	0	45	29	0	0	2	27
